# Data published in ChEMBL document CHEMBL3988442, “University of Dundee, Small-Polar-MMV Screening Library” (2021).
# For some assays here: Entries with a potency or affinity are not part of this list.
# Experiments:
# Design in all cases: scale not given: direction of the effect not stated beside the values
# [1] = target: Protein translocase subunit SecA (Escherichia coli (strain K12)) (UniProt P10408); experiment: Assay to Identify E. coli SecA ATPase Inhibitors; assay type: functional; details: 30 µM
# [2] = target: T1, Ubiquitin-activating enzyme e1, putative (Leishmania donovani (strain BPK282A1)) (UniProt E9BSI1); experiment: Leishmania donovani Ubiquitin Activating Enzyme (LdE1); assay type: functional; details: 30 µM
# T1 sequence (whole entry): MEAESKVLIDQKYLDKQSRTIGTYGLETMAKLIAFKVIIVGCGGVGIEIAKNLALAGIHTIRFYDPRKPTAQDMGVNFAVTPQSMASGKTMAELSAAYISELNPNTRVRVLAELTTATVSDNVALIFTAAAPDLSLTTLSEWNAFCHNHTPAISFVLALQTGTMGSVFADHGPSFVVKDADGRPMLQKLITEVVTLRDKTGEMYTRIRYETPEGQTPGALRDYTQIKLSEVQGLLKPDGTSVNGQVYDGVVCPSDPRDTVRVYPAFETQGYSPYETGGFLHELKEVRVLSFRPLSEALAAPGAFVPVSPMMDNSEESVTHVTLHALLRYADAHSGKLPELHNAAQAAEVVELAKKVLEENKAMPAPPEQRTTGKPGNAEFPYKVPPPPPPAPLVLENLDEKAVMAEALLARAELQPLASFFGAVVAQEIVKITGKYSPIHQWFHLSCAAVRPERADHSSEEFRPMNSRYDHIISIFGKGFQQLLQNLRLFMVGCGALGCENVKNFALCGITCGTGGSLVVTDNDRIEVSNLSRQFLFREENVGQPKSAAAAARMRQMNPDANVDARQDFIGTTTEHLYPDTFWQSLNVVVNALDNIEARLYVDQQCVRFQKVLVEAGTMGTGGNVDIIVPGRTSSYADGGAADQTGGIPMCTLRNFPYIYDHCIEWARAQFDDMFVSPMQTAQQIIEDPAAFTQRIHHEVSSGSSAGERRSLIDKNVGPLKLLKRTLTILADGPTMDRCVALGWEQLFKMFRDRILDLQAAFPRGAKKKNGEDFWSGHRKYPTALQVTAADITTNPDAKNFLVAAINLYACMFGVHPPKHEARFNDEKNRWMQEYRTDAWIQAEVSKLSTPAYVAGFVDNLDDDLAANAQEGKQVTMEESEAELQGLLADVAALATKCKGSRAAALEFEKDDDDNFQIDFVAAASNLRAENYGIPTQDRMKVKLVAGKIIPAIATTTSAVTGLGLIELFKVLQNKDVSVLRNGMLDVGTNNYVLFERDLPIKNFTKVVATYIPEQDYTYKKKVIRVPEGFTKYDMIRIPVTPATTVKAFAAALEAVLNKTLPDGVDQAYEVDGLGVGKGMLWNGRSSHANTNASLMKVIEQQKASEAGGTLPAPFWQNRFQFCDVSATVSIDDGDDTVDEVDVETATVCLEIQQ
# [3] = target: AMP-activated protein kinase, AMPK (Homo sapiens) (UniProt P54646+O43741+P54619+Q9UGJ0+Q9Y478+Q13131+Q9UGI9); experiment: AMP-dependent Kinase enzyme assay. An in vitro enzyme assay that detects ADP turnover that is directly proportional to AMPK activity. This uses naive AMPK that is activated during the assay with MK-8722; assay type: functional; details: 30 µM
# [4] = target: Sialic acid-binding Ig-like lectin 9 (Homo sapiens) (UniProt Q9Y336); experiment: Hs-Siglec9 ALPHAscreen SOP 20170721; details: 10 µM
# [5] = system: Trypanosoma cruzi; experiment: Trypanosoma cruzi phosphomannomutase and mannose-1-phosphate guanylyltransferase assay; assay type: functional; details: 10 µM
# [6] = target: T2, Arginase-2, mitochondrial (Homo sapiens) (UniProt P78540); experiment: in vitro enzyme assay to detect the production of urea directly proportional to the activity of Arginase II; assay type: functional; details: 33.3 µM; note: in the data most compounds retested in dose-response had high values
# T2 sequence (whole entry): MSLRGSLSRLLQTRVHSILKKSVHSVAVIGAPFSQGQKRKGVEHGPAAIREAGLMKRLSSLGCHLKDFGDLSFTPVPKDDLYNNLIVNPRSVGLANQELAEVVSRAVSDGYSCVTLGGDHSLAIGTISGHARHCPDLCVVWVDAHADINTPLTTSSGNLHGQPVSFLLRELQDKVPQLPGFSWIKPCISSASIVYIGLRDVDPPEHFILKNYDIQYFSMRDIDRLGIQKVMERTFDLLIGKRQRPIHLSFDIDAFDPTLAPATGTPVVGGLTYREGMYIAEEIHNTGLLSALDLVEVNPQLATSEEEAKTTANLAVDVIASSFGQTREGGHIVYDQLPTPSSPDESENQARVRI
# [7] = target: T3, Proteasome subunit beta (Trypanosoma cruzi) (UniProt O96673); experiment: Trypanosoma cruzi proteasome chymotrypsin-like activity (TcProtChymo) assay.; note: in the data most compounds retested in dose-response had high values; assay type: functional; details: 9.37 µM
# T3 sequence (whole entry): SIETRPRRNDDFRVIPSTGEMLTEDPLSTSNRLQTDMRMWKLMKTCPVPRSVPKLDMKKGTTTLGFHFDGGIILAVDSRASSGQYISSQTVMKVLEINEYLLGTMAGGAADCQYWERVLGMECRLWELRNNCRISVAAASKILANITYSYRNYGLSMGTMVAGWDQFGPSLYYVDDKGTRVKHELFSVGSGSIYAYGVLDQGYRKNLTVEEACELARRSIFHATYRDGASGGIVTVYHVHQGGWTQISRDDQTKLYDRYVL
# [8] = species: Homo sapiens; experiment: To identify inhibition of the IFN signalling (Jak-Stat) pathway via expression of an eGFP reporter gene under the control of an IFN-stimulated response element (ISRE) containing MxA promoter.; assay type: functional; details: 30 µM
# [9] = target: T4, Tyrosyl-tRNA synthetase, putative (Trypanosoma cruzi (strain CL Brener)) (UniProt Q4DSP6); experiment: Trypanosoma cruzi tyrosyl tRNA synthetase (TcYRS) _High Tyrosine SOP; assay type: functional; details: 30 µM; note: in the data most compounds retested in dose-response had high values
# T4 sequence (whole entry): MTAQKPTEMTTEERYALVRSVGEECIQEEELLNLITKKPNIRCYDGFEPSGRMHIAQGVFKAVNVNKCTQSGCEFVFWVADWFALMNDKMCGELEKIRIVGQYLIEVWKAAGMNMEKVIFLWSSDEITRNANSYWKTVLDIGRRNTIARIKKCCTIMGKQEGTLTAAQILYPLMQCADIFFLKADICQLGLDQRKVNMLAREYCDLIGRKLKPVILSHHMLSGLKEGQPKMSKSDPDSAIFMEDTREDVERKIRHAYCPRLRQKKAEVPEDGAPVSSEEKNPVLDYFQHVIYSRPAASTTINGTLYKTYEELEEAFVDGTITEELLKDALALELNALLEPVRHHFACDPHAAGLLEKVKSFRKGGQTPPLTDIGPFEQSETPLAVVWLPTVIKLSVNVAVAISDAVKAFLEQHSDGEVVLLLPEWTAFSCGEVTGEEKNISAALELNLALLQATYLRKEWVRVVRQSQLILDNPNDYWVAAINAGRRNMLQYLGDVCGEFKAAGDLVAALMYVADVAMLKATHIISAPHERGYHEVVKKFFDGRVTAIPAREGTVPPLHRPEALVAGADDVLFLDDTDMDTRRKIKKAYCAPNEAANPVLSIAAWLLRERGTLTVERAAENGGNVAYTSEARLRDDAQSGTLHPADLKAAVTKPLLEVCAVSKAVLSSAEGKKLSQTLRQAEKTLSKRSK
# [10] = target: T4, Tyrosyl-tRNA synthetase, putative (Trypanosoma cruzi (strain CL Brener)); experiment: Trypanosoma cruzi tyrosyl tRNA synthetase (TcYRS) SOP; assay type: functional; details: 30 µM
# [11] = target: Chromo domain-containing protein 1 (Saccharomyces cerevisiae (strain ATCC 204508 / S288c) (Baker's yeast)) (UniProt P32657); experiment: ScCHD-1 Enzyme Inhibition Assay; assay type: functional; details: 30 µM; note: in the data most compounds retested in dose-response had high values
# Chain of Chromo domain-containing protein 1 (Saccharomyces cerevisiae (strain ATCC 204508 / S288c) (Baker's yeast)) (P32657 whole entry, the tested form may be a part): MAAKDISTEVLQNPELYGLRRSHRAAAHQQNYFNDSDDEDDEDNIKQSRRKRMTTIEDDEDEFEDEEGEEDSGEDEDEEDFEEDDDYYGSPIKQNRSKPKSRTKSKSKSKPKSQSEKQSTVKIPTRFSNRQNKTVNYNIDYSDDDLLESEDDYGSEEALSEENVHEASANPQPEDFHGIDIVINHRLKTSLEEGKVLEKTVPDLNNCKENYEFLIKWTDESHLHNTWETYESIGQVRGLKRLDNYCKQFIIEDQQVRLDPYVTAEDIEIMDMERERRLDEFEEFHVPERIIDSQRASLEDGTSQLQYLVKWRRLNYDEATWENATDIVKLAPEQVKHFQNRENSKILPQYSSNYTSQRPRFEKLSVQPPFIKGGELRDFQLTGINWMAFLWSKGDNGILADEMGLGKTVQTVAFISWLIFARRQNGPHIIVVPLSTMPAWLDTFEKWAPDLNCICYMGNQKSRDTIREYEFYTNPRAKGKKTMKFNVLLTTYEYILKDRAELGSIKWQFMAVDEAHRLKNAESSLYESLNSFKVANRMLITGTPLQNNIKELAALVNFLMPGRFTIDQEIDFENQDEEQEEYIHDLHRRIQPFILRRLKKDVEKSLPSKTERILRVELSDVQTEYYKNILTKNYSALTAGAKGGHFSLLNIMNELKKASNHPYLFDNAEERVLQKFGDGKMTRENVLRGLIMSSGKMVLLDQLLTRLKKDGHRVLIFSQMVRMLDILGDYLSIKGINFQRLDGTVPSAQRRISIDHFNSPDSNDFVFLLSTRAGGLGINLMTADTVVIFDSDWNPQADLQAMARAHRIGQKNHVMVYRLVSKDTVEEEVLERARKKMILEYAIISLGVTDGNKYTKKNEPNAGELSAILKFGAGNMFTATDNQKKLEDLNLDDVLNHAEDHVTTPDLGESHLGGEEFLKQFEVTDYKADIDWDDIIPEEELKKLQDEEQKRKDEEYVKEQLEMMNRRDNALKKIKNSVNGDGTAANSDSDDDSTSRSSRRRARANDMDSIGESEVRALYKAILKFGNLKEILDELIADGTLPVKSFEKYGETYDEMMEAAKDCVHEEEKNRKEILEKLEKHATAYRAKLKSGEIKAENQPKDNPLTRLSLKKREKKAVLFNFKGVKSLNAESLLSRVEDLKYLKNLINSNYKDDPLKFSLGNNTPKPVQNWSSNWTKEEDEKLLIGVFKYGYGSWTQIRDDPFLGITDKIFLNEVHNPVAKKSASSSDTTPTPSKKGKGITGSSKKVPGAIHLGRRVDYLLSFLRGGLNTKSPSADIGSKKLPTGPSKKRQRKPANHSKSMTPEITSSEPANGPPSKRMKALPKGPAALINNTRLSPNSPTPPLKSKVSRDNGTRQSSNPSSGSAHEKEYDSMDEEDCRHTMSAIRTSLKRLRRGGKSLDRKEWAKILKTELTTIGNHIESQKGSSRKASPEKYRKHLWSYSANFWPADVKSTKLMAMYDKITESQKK
# Chain of Sialic acid-binding Ig-like lectin 9 (Homo sapiens) (Q9Y336 whole entry): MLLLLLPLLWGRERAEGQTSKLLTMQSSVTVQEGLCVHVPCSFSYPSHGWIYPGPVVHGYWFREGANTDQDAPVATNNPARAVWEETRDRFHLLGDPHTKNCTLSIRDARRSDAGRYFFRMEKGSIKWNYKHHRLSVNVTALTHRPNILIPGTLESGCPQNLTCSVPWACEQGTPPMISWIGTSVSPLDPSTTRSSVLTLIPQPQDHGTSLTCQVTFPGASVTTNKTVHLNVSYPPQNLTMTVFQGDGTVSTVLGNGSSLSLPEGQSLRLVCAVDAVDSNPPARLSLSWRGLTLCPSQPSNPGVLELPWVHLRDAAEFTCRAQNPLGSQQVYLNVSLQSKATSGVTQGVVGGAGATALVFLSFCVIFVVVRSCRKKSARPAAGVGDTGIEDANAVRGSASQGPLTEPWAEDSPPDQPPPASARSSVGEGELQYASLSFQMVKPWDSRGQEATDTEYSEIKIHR
# Chain of Protein translocase subunit SecA (Escherichia coli (strain K12)) (P10408 whole entry): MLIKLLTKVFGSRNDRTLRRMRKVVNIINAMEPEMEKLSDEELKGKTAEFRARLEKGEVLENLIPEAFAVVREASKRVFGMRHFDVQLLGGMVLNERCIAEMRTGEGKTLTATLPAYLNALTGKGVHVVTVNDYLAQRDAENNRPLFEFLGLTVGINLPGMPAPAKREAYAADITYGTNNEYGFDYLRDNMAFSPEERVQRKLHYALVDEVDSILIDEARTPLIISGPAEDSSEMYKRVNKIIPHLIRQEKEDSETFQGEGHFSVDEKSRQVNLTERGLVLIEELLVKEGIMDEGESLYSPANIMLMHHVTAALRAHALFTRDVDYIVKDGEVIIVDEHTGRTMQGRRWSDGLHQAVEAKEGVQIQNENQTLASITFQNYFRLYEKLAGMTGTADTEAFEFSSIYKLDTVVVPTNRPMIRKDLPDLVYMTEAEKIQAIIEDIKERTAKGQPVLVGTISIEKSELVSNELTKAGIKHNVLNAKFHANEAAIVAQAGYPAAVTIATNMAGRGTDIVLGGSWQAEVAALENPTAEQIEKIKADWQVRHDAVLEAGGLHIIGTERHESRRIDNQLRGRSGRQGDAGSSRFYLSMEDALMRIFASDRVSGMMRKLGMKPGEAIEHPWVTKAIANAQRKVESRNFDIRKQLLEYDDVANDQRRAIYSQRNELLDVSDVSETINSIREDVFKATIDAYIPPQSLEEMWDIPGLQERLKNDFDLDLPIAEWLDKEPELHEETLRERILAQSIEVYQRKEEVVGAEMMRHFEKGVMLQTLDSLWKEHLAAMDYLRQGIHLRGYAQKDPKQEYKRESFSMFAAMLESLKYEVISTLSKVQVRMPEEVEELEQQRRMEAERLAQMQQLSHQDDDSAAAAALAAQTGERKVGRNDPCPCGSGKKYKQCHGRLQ
SMILES,Percent Effect [1],Percent Effect [2],Percent Effect [3],Percent Effect [4],Percent Effect [5],Percent Effect [6],Percent Effect [7],Percent Effect [8],Percent Effect [9],Percent Effect [10],Percent Effect [11]
CCC(O)CN1CCN(C(=O)c2cccn2Cc2cccs2)CC1 (configuration not stated),-3.15%,5.06%,1.52%,11.3%,-2.17%,0.38%,-3.03%,5.7%,4.43%,11.4%,-5.26%
CN(Cc1ccc(Cl)s1)C(=O)NCc1nnc2n1CCC2,-2.21%,21.1%,2.58%,-10.7%,4.2%,-3.96%,7.87%,0.395%,6.4%,18.5%,-7.27%
CCc1nccn1C1CCCN(C(=O)c2cnc3ccccc3n2)C1 (configuration not stated),-5.47%,2.63%,7.07%,1.65%,-1.07%,-2.37%,7.77%,24.6%,7.45%,10.4%,-2.28%
Cc1nc(CN2C(=O)CCC23CCN(c2ncccn2)CC3)cs1,-1.55%,16%,-2.28%,4.1%,5.02%,-54.7%,19.3%,-8.11%,5.21%,5%,-8.28%
CCc1n[nH]c(C2CN(Cc3nnc(C4CC4)n3C)CCO2)n1 (configuration not stated),0.518%,20.8%,-9.24%,-6.88%,-1.08%,3.16%,12.7%,30.4%,2.86%,9.41%,-17.9%
Cc1ccc(-c2nc(CNCCn3cccn3)cs2)o1,1.6%,-429%,4.22%,-1.49%,1.13%,4.6%,8.19%,10.3%,11.3%,4.88%,1.79%
CC(NC(=O)CCOc1ccccc1Cl)c1nnc2n1CCC2 (configuration not stated),-2.36%,10.8%,-3.16%,-0.604%,6.51%,-2%,5.77%,6.7%,5.42%,16.1%,-6.83%
CC(C)(O)CN1CCN(C(=O)c2sccc2C2CC2)CC1,-3.28%,6.33%,9.46%,2.31%,-2.56%,4.09%,4.97%,1.7%,3.12%,2.53%,-6.63%
c1ccc(Oc2cc(CNCC3CNc4ccnn4C3)ccn2)cc1 (configuration not stated),-2.02%,11.4%,-0.557%,-0.022%,5.85%,2.37%,11.7%,11.8%,19.8%,20.2%,-13.3%
CC(O)CN1CCN(Cc2cccc(C(=O)N(C)C)c2)CC1 (configuration not stated),-4.84%,-141%,-53.4%,5.64%,1.02%,-3.51%,-4.31%,5.72%,5.94%,3.66%,9.61%
COCC1CN(Cc2cc(C)on2)Cc2cn(C)nc21 (configuration not stated),-1.68%,8%,1.48%,12.2%,-0.965%,-24.2%,9.06%,-11%,6.25%,10%,-4.54%
CCn1c(C)nnc1CN(C)C1CCN(CCc2ccncc2)C1 (configuration not stated),-2.2%,20.8%,-0.899%,1.88%,1.47%,-3.16%,9.62%,13.3%,11.4%,30.6%,-19.1%
Cc1cnn(CC2CCCN2C(=O)c2nccc3ccccc23)c1 (configuration not stated),-3.25%,13%,4.54%,3.78%,-0.49%,-1.05%,6.39%,10.7%,0%,11.8%,-15.9%
CN(CCc1ccccc1)C1CCCN(Cc2nccn2C)C1 (configuration not stated),-4.99%,-39%,-1.69%,5.27%,8.36%,0%,9.48%,-25.8%,6.45%,6.17%,-8.68%
CCN(CC1CCOC1)C(=O)c1cccnc1N1CCOCC1 (configuration not stated),-2.22%,5.26%,-1.45%,12.7%,6.07%,-1.8%,-1.95%,-1.93%,4.43%,6.17%,2.96%
Cc1cccc(-c2ccc(C(=O)NCC(C)(C)C(N)=O)c(=O)[nH]2)c1,-5.4%,2.7%,-7.65%,17.1%,2.92%,-2.81%,5.41%,0.882%,-0.493%,11.1%,-14.8%
NCC1CN(c2nc(-c3ccccc3)nc3c2CCNCC3)CCO1 (configuration not stated),-3.14%,2.74%,-7.79%,3.51%,9.32%,0.798%,-1.11%,4.88%,24%,28.4%,0.577%
O=C(NCC1CC1)[C@@H]1CCO[C@@H]2CCN(Cc3ccco3)C[C@H]21,-1.9%,-2.67%,1.99%,-4.47%,-2.9%,-55.7%,-1.2%,5.41%,-3.12%,-10%,-0.123%
N#Cc1ccccc1C(=O)N1CCC2(CC(=O)NC2=O)C1 (configuration not stated),0.342%,10.8%,0.526%,4.48%,-5.21%,-2.38%,14%,14.1%,4.76%,4.88%,-3.81%
CN1CC2(COCCN(C(=O)c3ccco3)C2)OCC1=O (configuration not stated),-5.81%,2.67%,-0.919%,-3.45%,-5.99%,-55.4%,0.513%,-7.28%,-3.12%,-2.5%,-2.77%
CS(=O)(=O)NCCCNC(=O)c1cccc(-n2cccc2)c1,-5.41%,15.8%,0.491%,-5%,2.04%,1.18%,15.8%,1.58%,1.06%,13%,-6.62%
Cc1ccc(NC2CCN(C(=O)Cc3cccc(F)c3)CC2)nn1,-1.31%,21.6%,-15.1%,7.97%,7.83%,-12%,6.67%,6.31%,9.36%,28.4%,-10.9%
